# BRCA1 expr up: increases BRCA1 expression; AID 624202; MCF7-BRCA1-FFLuc reporter, luminescence, 48 h; response scale: scaled: vehicle 0%, 10 µM genistein 100%; Potency, µM (highest dose often 46.1 µM), inactives show at the top dose activation, usual class: activators; hit rate 1.1% among 380,000; further: potency means the concentration at half of the fitted maximal effect; nearly all actives have a fitted effect of over 80% in size
#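 Luminescence from a BRCA1-driven firefly luciferase in MCF7 cells was read after 48 h compound exposure at 37 C. Data normalized against DMSO and a 10microM genistein activation control, then curve-fitted across the titration.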
# pAkt inh: blocks phosphorylation of Akt; hit rate 0.32% among 360,000; Neuro2A IGF-stimulated pAkt S473 HTRF, 20 min; hits give low values; activity change, % for hits at 50 µM; AID 651550; in the data active means activity change below about -80%; inconclusive means mostly about -51% to -80%; further: on the % scale 0 is the no-effect control and ±100 the full control effect
#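 Neuro2A cells in DMEM with 0.5% FBS, overnight at 37 deg C, given compound at single 50 µM final, then IGF (6 nM final) for 20 min at 37 deg C. Lysed; phospho-Akt Ser473 by HTRF after 24 h, 665/615 ratio.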
# TCR act: activators of T cell receptors; Potency, µM (titrated, usually from 9.22 µM), without a hit: at the highest dose activation of IL-2 secretion, actives largely listed as activators; 330,000 tested, under 10 active; primary human leukocytes, anti-CD3, IL-2 HTRF, 48 h; AID 504894; further: % of control where 0% means no effect
#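 Primary human leukocytes were stimulated with a-CD3 beads plus compounds for 48 hr without co-stimulation; secreted IL-2 was quantified by HTRF using a-IL-2-K (europium cryptate) and a-IL-2-d2, excited at 320nm with acceptor emission read at 665nm.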
# PINK1 expr mod: modulators of PINK1 expression; hit rate 0.2% among 410,000; PINK1 immunofluorescence, high-content cytometry, 24 h; Potency, µM (doses to about 76.6 µM), for inactives: at the top dose activation (PINK1 increase), most hits filed as activators; active means well fitted activation curve with a large enough effect; inconclusive means small, poorly fitted or top-dose-only effect; cell line not stated here; further: potency means the concentration at half of the fitted maximal effect; % of control where 0% means no effect; nearly all actives have a fitted effect of over 65% in size
#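 Cells are seeded, rested 12 hours, then given compound at five concentrations or DMSO for 24 hours. After fixation, blocking and antibody staining, PINK1 amount and mitochondrial localization are scored; CCCP serves as control.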
# An asterisk follows results filed as active; i = inactive; ? = inconclusive; / = no result given; [ ] = dose if it differs, or a comment. In the library only some 1.5% were active in any assay of this set; here they are far more common. Unless noted, the call rests on the fitted dose curve; in most records, active means well fitted curve in the direction sought with a large enough effect; inconclusive means small, poorly fitted or top-dose-only effect, or another doubt; inactive means no such curve, though single readings can be large; an effect the other way counts as inactive or inconclusive.
SMILES,BRCA1 expr up,pAkt inh,TCR act,PINK1 expr mod
Nc1cc(OCc2ccccc2)ccc1OCc1ccccc1,11.2µM*,i,-4.6%,1.3%
Cc1ccc(NC(=O)CSCC(=O)NCc2ccco2)cc1,1.1%,i,2.7%,2.7%
CSc1nnc(-c2cccn(Cc3ccccc3)c2=O)o1,29.2%,i,-1.2%,1.8%
COc1ccc(C(=O)NCCSC2CCCCC2)cc1,1.78µM*,i,-3.3%[46.1 µM],-1.8%
Cc1ccc(NC(=O)Nc2ccc3c(c2)CCC3)cc1,3.98µM*,i,-1.3%,0.4%
CC(=O)CC(c1ccccc1)S(=O)(=O)c1ccc(C)cc1 (centres undefined),-2.8%,i,/,-2.0%
CC(=O)Nc1ccc(Cc2ccncc2)cc1,21.6%,-112.8%*,-2.9%,2.5%
COc1ccc(NC(=O)CC2CC3CCC2C3)cn1 (centres undefined),12.6µM*,i,-2.7%,-1.5%
CCCOc1cccc(C(=O)Nc2cc(NC(=O)c3ccco3)ccc2OC)c1,-53.5%,-107.4%*,0.6%,-1.6%
N#Cc1ccc(N2Cc3ccccc3C2=NC(=O)c2cccnc2Cl)cc1,12.6µM*,i,0.6%[46.1 µM],-0.3%
OCCCNCc1cc2cc3c(cc2nc1N1CCN(c2cccc(Cl)c2)CC1)OCO3,/,/,/,-0.7%
Cc1cc(Cl)ccc1OCC(=O)N1CCOc2ccc(CN3C[C@@H](C)O[C@@H](C)C3)cc2C1,/,/,/,-0.9%
Cc1c(C(=O)NCC2(N3CCOCC3)CCCC2)cnn1-c1nccc(-c2ccccc2F)n1,/,/,/,0.6%
CN(C)c1ccc(/C=N/NC(=O)c2ccnn2C)cc1,12.6µM*,i,1.9%,1.1%
CCN(CC)CC(=O)Nc1scc2c1c(=O)oc1ccccc12,11.2µM*,i,-0.1%,9.4%
CSc1nc(-c2ccc(Cl)cc2)nn1S(=O)(=O)c1ccccc1,?,-114.7%*,-0.4%[46.1 µM],-0.2%
CCn1c(SCC(=O)Nc2ccccc2)nc2c([nH]c3ccccc32)c1=O,-22.8%,/,/,-2.1%
CCNc1cc(=O)n(C)c(=O)n1C,-9.4%,-121.6%*,5.5%,-2.8%
O=[N+]([O-])c1ccc(S(=O)(=O)Nc2nc3ccccc3nc2Nc2ccccc2)cc1,9.8%,i,-4.5%,35.5µM*
CC(=O)c1ccc(-c2ccc3c4c(ccc3c2)OC(CNC(=O)[C@@H]2CCCN2C(C)=O)C4)s1 (some centres undefined),/,/,/,0.2%
CC(=O)OC1(C(C)=O)CCC2C3CC(C(F)(F)F)C4=CC(=O)CCC4(C)C3CCC21C (centres undefined),-73.7%,i,-1.9%,2.2%
Oc1cc(-c2nc3ccccc3s2)cc2c1OCCN(Cc1cccn1-c1ccccn1)C2,/,/,/,-0.2%
O=C(O)c1ccc(-c2ccc(Cl)cc2Cl)o1,2.6%,i,2.6%,-2.4%
CCNc1nc(N2CCCN(C)CC2)nc2cc(OC)c(OC)cc12,-16.7%,/,/,2.2%
Cc1cc(C)nc(SCCCn2c(=O)[nH]c3ccccc32)n1,3.5%,-124.7%*,2.3%,-1.4%
SMILES,BRCA1 expr up,pAkt inh,TCR act,PINK1 expr mod
CN(C)/[N+]([O-])=N/Oc1ccc([N+](=O)[O-])cc1C(F)(F)F,19.5%,/,/,-1.6%
CCOC(=O)C1CCN(C(=O)Nc2ccc(NC(=O)C3CCN(C(=O)OCC)CC3)cc2)CC1,1.5%,i,/,29.4%[38.3 µM]
CCc1nnc(NC(=O)CSc2ccc(-c3ccc(-n4cccn4)cc3)nn2)s1,10µM*,i,-5.0%,12.0%
COC(=O)c1cccc(NC(=O)c2ccc(OC)c(Cl)c2)c1,5.01µM*,i,6.4%,-0.5%
c1ccc2nccnc2c1,-79.5%,/,/,0.0%
OC1CCN(Cc2ccc3c(c2)CN(C/C=C/c2ccco2)CCO3)CC1,/,/,/,1.1%
CCOc1cc(C2NN=C(c3ccc(C)cc3)S2)ccc1O (centres undefined),?,i,-5.2%[46.1 µM],1.8%
O=C(NC1CCCCC1)C(c1ccc(F)cc1)N(Cc1ccco1)C(=O)Cn1nnc2ccccc21 (centres undefined),-46.8%,i,/,14.1µM*
Cc1sc2ncn(CC(=O)Nc3ccc(C(F)(F)F)cc3)c(=O)c2c1S(=O)(=O)N1CCN(C)CC1,/,/,/,0.7%
COc1cc2nc(NC3CCN(C)CC3)nc(NC3CCN(C)CC3)c2cc1OC,0.0%,/,/,-0.2%
CC(=O)c1cc(F)ccc1OCC(=O)Nc1ccc2c(c1)OCO2,1.26µM*,i,6.6%,-0.3%
Nn1c(SCc2c(F)cccc2F)nnc1-c1ccccn1,5.62µM*,i,-3.9%,-0.8%
Cc1occc1C(=O)Nc1ccc2c(c1)OCO2,3.16µM*,i,10.5%,1.3%
Cc1cc2c(c(-c3cnccn3)c1)OC(CNC(=O)c1cc(C(C)C)[nH]n1)C2 (centres undefined),/,/,/,2.5%
Cc1nc2ccc(C(=O)OCc3ccccc3Br)cc2nc1C,7.08µM*,i,2.7%,9.7%[38.3 µM]
Cc1ccc(OCC(=O)Nc2ccc(Cl)cc2)c([N+](=O)[O-])n1,11.2µM*,i,5.4%,0.0%
CC(C)(C)c1ccc(OCC(O)CN2CCN(C(=O)c3ccccc3)CC2)cc1 (centres undefined),-24.0%,i,-3.5%,-0.1%
COc1ccc(NC(=O)NCCC2=CCCCC2)cc1,?,i,-5.0%,3.1%
c1nc(NCc2ccc3c(c2)OCO3)c2cc(-c3ccc4c(c3)OCCO4)ccc2n1,0.0%,/,-0.5%,?
COc1ccc2c(c1)CC/C(=C\C=C\c1ccccc1OC)C2=O,11.2µM*,i,1.8%[46.1 µM],0.3%
O=C(NCCc1nnc2n1CCN(Cc1cc3ccccc3o1)CC2)c1ccoc1,/,/,/,-0.2%
Oc1ccc(/C=N/NC(=S)Nc2cccnc2)cc1,?,i,-1.2%,1.5%
O=c1c(-c2nnc(SCc3ccc(Cl)cc3Cl)o2)cccn1Cc1ccccc1,-44.4%,-93.9%*,4.6%,-2.7%
Cc1c(C(=O)NCCC2CCCN2C)cnn1-c1nccc(-c2ccccc2F)n1 (centres undefined),/,/,/,-0.5%
CCOC(=O)C1=C(C)N(C2CCCCC2)C(=O)C1,-10.9%,-101.2%*,-7.4%,0.4%
SMILES,BRCA1 expr up,pAkt inh,TCR act,PINK1 expr mod
COc1cc([N+](=O)[O-])ccc1NC(=S)Nc1cc(C(=O)OC(C)C)cc(C(=O)OC(C)C)c1,-56.8%,i,-1.8%[46.1 µM],15.8µM*
Cc1c(C(=O)NCc2nccs2)cnn1-c1ncc2c(n1)-c1ccccc1CC2,/,/,/,1.5%
Cc1cc(C)n(-c2nnc(NC34CC5CC(CC(C5)C3)C4)nn2)n1,2.51µM*,i,1.7%[46.1 µM],5.3%
COc1ccc(OCCSc2nc(N)cc(N)n2)cc1,11.2µM*,i,-3.7%,0.1%
N#Cc1c(N2C(=O)Nc3ccccc3N2O)sc2c1CCCC2,11.2µM*,i,-3.0%,1.0%
COc1ccc(C)cc1NC(=O)N1CCN(c2nnc(C)c3c(C)n(-c4ccccc4)nc23)CC1,/,/,/,28.2µM*
COc1ccc(C(=O)NNC(=O)c2cc3cccc(OC)c3oc2=O)cc1,-14.7%,i,-52.6%,-1.5%
COc1ccc(OC)c(/C=C2\C=Cc3ccccc32)c1,-45.7%,/,/,3.4%
Cc1cc(C)nc(NN2C(=O)/C(=C/c3ccccc3)SC2=S)n1,-16.8%,i,/,10µM*

# Bioassay records: PubChem, National Center for Advancing Translational Sciences (NCATS)
